Assay [1] is described as follows: Quantitative High-Throughput drug screen in 47 multiple myeloma cell lines against the NCATS MIPE library collection: ARP1_JJKsccF8 cell viability assay (AID 1918928; note: nearly all actives have a fitted effect of over 40% in size;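 for viability: 100% = DMSO only wells and 0% = medium only wells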). The conditions noted are these: ARP1 myeloma cells viability, CellTiter-Glo ATP, 48 h; series mostly up to 45.8 µM. The procedure, abridged: (§1)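 Here, 48 h treatment with MIPE 4.0 agents at 37 °C preceded an ATP luminescence read. Plating density was 500 cells per well.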
(In general: Cellular ATP, detected with luciferase, serves as a proxy for viable cell number.)

Assay [2] can be described thus: Quantitative High-Throughput drug screen in 47 multiple myeloma cell lines against the NCATS MIPE library collection: Karpas620_DSMZ cell viability assay (AID 1918959).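 For viability (% of DMSO): 100% = DMSO-only wells and 0% = cell-free media-only wells.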 Note: nearly all actives have a fitted effect of over 30% in size. The note with it: Karpas620 myeloma viability, CellTiter-Glo ATP luminescence, 48 h; series mostly up to 45.8 µM. The method in brief: (§2)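 Viability readout: CellTiter-Glo luminescence following 5 min room-temperature incubation with reagent. Prior exposure: 48 h, 37C, humidified 5% CO2, 500 cells per well.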

Assay [3] in a line: Quantitative High-Throughput drug screen in 47 multiple myeloma cell lines against the NCATS MIPE library collection: KMM1_JCRB cell viability assay (AID 1918960).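 For viability (% of DMSO): 100% = DMSO-treated cells and 0% = medium-only wells.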 Note: nearly all actives have a fitted effect of over 30% in size. The note with it: KMM1 myeloma viability, CellTiter-Glo ATP luminescence, 48 h; series mostly up to 45.8 µM. The method in brief:
as §1

Assay [4] can be described thus: Quantitative High-Throughput drug screen in 47 multiple myeloma cell lines against the NCATS MIPE library collection: KHM11_PLB cell viability assay (AID 1918962). Note: nearly all actives have a fitted effect of over 35% in size. The note with it: KHM11 myeloma cell viability, CellTiter-Glo ATP luminescence, 48 h; series mostly up to 45.8 µM. The procedure, abridged:
as §2

The nature of assay [5]: Quantitative High-Throughput drug screen in 47 multiple myeloma cell lines against the NCATS MIPE library collection: JIM3_ECACC cell viability assay (AID 1918963; note: nearly all actives have a fitted effect of over 35% in size). The conditions noted are these: JIM3 myeloma viability, CellTiter-Glo ATP, 48 h; series mostly up to 45.8 µM. The procedure, abridged:
as §2

The nature of assay [6]: Quantitative High-Throughput drug screen in 47 multiple myeloma cell lines against the NCATS MIPE library collection: JIM1_ECACC cell viability assay (AID 1918964). The conditions noted are these: JIM1 myeloma viability, CellTiter-Glo ATP luminescence, 48 h; series mostly up to 45.8 µM. The method in brief: (§3)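 Approved and investigational drugs from MIPE 4.0 were added by pin tool to 500 cells per well. After 48 hours at 37C, ATP-based CellTiter-Glo luminescence indicated remaining viability.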

Assay [7] can be described thus: Quantitative High-Throughput drug screen in 47 multiple myeloma cell lines against the NCATS MIPE library collection: ARD_JJKsccE7 cell viability assay (AID 1918929;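 for viability: 100% = DMSO-only wells and 0% = media-only wells without cells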). The conditions noted are these: ARD myeloma cell line viability, CellTiter-Glo, 48 h; series mostly up to 45.8 µM. The method in brief:
as §3

Assay [8] in a line: Quantitative High-Throughput drug screen in 47 multiple myeloma cell lines against the NCATS MIPE library collection: JJN3_DSMZ cell viability assay (AID 1918966; note: nearly all actives have a fitted effect of over 50% in size). The conditions noted are these: JJN3 myeloma cells viability, CellTiter-Glo ATP, 48 h; series mostly up to 45.8 µM. The method in brief:
as §3

A short description of assay [9]: Quantitative High-Throughput drug screen in 47 multiple myeloma cell lines against the NCATS MIPE library collection: INA6_PLB cell viability assay (AID 1918965; note: nearly all actives have a fitted effect of over 55% in size). The conditions noted are these: INA6 myeloma viability, CellTiter-Glo ATP luminescence, 48 h; series mostly up to 45.8 µM. The method in brief: as §3
Assay [10] can be described thus: Quantitative High-Throughput drug screen in 47 multiple myeloma cell lines against the NCATS MIPE library collection: Karpas417_ECACC cell viability assay (AID 1918961).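 For viability (% of DMSO): 100% = DMSO only wells and 0% = media only wells without cells.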 The conditions noted are these: Karpas417 myeloma viability, CellTiter-Glo ATP luminescence, 48 h; viability (% of DMSO): at 45.8 µM (top of the series) unless noted. The method in brief: as §3

Results filed as inconclusive are left out. Activity calls are given as the source filed them. Calls come from the whole dose curve; as a rule, active = well fitted curve in the direction sought with a large enough effect; inconclusive = small, poorly fitted or top-dose-only effect, or another doubt; inactive = no such curve, though single readings can be large; an effect the other way counts as inactive or inconclusive.
Potency is the fitted concentration of half-maximal effect.

For `O=c1n(CCCN2CCN(c3cccc(Cl)c3)CC2)nc2ccccn12`, the Potency result in [1], in [2], in assay [3], in assay [4], in assay [5] and in assay [6] was “inactive” in each case.
With `CC1(C)SCCN(S(=O)(=O)c2ccc(OCC#CCO)cc2)[C@@H]1C(=O)NO`, in assay [1], the Potency was 2.35 µM (active). The Potency entry in assay [7], in [2], in assay [5] and in [8] was “inactive” throughout.
In the case of `CCOc1ccn(-c2ccc(F)cc2)c(=O)c1C(=O)Nc1ccc(Oc2ccnc(N)c2Cl)c(F)c1`, the Potency in assay [1] is 14.8 µM (active); in assay [7], 18.7 µM (active). In assay [5], the Potency entry was “inactive”.
On to `COc1cc(Nc2ncc3c(n2)-c2ccc(Cl)cc2C(c2c(F)cccc2OC)=NC3)ccc1C(=O)O`, for which, in [8], the Potency entry is “inactive”.
On to `C1COC(NC(C2CC2)C2CC2)=N1`, for which the Potency result in assay [4] was “inactive”. The Potency in assay [9] is 9.35 µM (active).
Consider `Cc1cn[nH]c1`, for which the Potency in assay [3] was 0.526 µM (active); in assay [8], 1.48 µM (active).
Take `CCCS(=O)(=O)Nc1ccc(F)c(C(=O)c2c[nH]c3ncc(-c4ccc(Cl)cc4)cc23)c1F`: the Potency result in assay [2] and in assay [3] was “inactive” each time. For the same compound, the values for the Potency in [4], in assay [5] and in [9] were 23.5 µM (active), 18.7 µM (active) and 8.33 µM (active), respectively.
As for `COc1ccc(-c2c(-c3ccc(O)cc3O)n[nH]c2C)cc1`, the Potency in [2] is 42.9 µM (active); in [9], 38.2 µM (active). In addition, in assay [10], the viability (% of DMSO) is 34.5% [at 92.2 µM] (active). Further, the Potency result in [4] was “inactive”.
As for `Cc1cnc(Nc2ccc(OCCN3CCCC3)cc2)nc1Nc1cccc(S(=O)(=O)NC(C)(C)C)c1`, the figures for the Potency in [2] and in [8] were 1.48 µM (active) and 0.296 µM (active), respectively. In addition, in [5], the Potency entry is “inactive”.
Take `COc1ccc(-c2ccc3c(N4CCOC[C@H]4C)nc(N4CCOC[C@H]4C)nc3n2)cc1CO`: the figures for the Potency in assay [9] and in [8] were 0.0372 µM (active) and 0.0132 µM (active), respectively.
Take `NCCc1ccc(O)c(O)c1`: the Potency is 20.9 µM (active) in assay [2], 18.7 µM (active) in assay [5] and 20.9 µM (active) in assay [8]. For the same compound, the Potency entry in assay [4] was “inactive”.
As for `NCCCC(N)(C(=O)O)C(F)F` (stereo not drawn), the Potency entry in assay [2] and in [4] was “inactive” throughout. The results for the Potency in assay [5] and in assay [8] were 13.2 µM (active) and 20.9 µM (active), respectively.
In the case of `Cc1[nH]c(=O)c(C#N)cc1-c1ccncc1`, the Potency result in assay [2] and in assay [4] was “inactive” each time. In addition, the Potency in [5] is 18.7 µM (active); in [9], 14.8 µM (active).
For the compound `Cn1c(=O)c(F)c(Nc2ccc(I)cc2F)c2c(=O)n(C[C@@H](O)CO)cnc21`, the Potency in [2] is 0.0118 µM (active); in assay [3] it was 16.6 µM (active); in assay [5] it was 3.32 µM (active).
For `CN[C@@H](C)C(=O)N[C@H]1CCCC[C@H]2CC[C@@H](C(=O)N[C@@H](c3ccccc3)c3cn(CCCCc4ccc(CCCCn5cc([C@@H](NC(=O)[C@@H]6CC[C@@H]7CCCC[C@H](NC(=O)[C@H](C)NC)C(=O)N76)c6ccccc6)nn5)cc4)nn3)N2C1=O`, the Potency in [2] was 14.8 µM (active); in assay [4], 5.26 µM (active); in [9] it was 8.33 µM (active).
For the compound `COc1cc(Oc2ccnc3cc(OC)c(OC)cc23)ccc1NC(=O)NC(C)c1nccs1` (stereo not drawn), the Potency in assay [2] was 7.43 µM (active); in assay [5], 20.9 µM (active); in assay [6], 0.105 µM (active).
Take `O=C1CCCC2=C1C(c1[nH]ncc1Cl)N=C(Nc1nc3ccccc3o1)N2` (stereo not drawn): the Potency is 4.18 µM (active) in assay [2], 4.18 µM (active) in assay [4], 5.9 µM (active) in assay [9] and 5.26 µM (active) in assay [8]. For the same compound, in assay [10], the Potency entry is “inactive”.
Take `O=c1ncn2nc(Sc3ccc(F)cc3F)ccc2c1-c1c(Cl)cccc1Cl`: the Potency entry in assay [5] and in [6] was “inactive” in each case. Moreover, the Potency in [9] is 4.18 µM (active).
As to `COc1cc(F)c(F)c(Nc2ccc(I)cc2F)c1NS(=O)(=O)C1(C[C@H](O)CO)CC1`, the Potency in assay [2] was 20.9 µM (active); in [10] it was 16.6 µM (active); in assay [5] it was 18.7 µM (active); in [6], 16.6 µM (active). In addition, the Potency result in assay [9] is “inactive”.
For `CCN(CC)CCCC(C)Nc1ccnc2cc(Cl)ccc12` (stereo not drawn), the Potency result in assay [3], in [5], in [6] and in assay [8] was “inactive” throughout. In assay [10], the Potency is 0.0526 µM (active).
As to `CCCCCCCc1ccc(CCc2cccc(O)c2C(=O)O)cc1`, the Potency entry in [2] and in assay [6] was “inactive” throughout. Moreover, in assay [5], the Potency is 20.9 µM (active).
Consider `O=S(=O)(N=Cc1c(O)ccc2ccccc12)c1cccs1`, for which the Potency in [5] was 3.32 µM (active); in assay [9] it was 2.64 µM (active). The Potency result in assay [6] was “inactive”.
In the case of `Cn1cc(-c2ccc3nnc(C(F)(F)c4ccc5ncccc5c4)n3n2)cn1`, the Potency entry in assay [2] and in [5] was “inactive” in each case. For the same compound, the values for the Potency in assay [4] and in assay [8] were 4.69 µM (active) and 0.0264 µM (active), respectively.
In the case of `CCOc1cc(C=C2C(=O)N(c3ccccc3)N=C2C)cc(Cl)c1OCC(=O)OC`, in assay [10], the Potency is 8.33 µM (active).
On to `Cc1cc(Nc2nc(N[C@@H](C)c3ncc(F)cn3)ncc2Cl)n[nH]1`, for which, in assay [3], the Potency result is “inactive”. In addition, the Potency in assay [5] is 8.33 µM (active); in assay [9] it was 5.26 µM (active); in [8] it was 18.7 µM (active).
On to `Cc1cc2c(F)c(Oc3ncnn4cc(OC[C@@H](C)O)c(C)c34)ccc2[nH]1`, for which the Potency entry in assay [2] and in assay [6] was “inactive” in each case. Further, in assay [9], the Potency was 18.7 µM (active).
Turning to `Cc1ccc(-n2nc(C(C)(C)C)cc2NC(=O)Nc2ccc(OCCN3CCOCC3)c3ccccc23)cc1`, the Potency is 16.6 µM (active) in assay [2] and 18.7 µM (active) in [5].
As for `Nc1ncnc2nc(-c3ccc(N4CCOCC4)nc3)cc(-c3cccc(Br)c3)c12`, the Potency entry in assay [2], in [10] and in assay [4] was “inactive” throughout. Moreover, the Potency in assay [5] and in assay [9] was 18.7 µM (active) each time.
For `CCOc1cc(C(=O)Nc2ccc(Cl)c(-c3nc4ccccc4[nH]3)c2)cc(OCC)c1OCC`, the values for the Potency in assay [2], in assay [4] and in assay [9] were 13.2 µM (active), 1.18 µM (active) and 11.8 µM (active), respectively.
`Cc1cccc(-c2[nH]c(C(C)(C)C)nc2-c2ccc3nccnc3c2)n1`: the Potency is 6.62 µM (active) in assay [2]; 4.69 µM (active) in assay [3]; 2.64 µM (active) in [5]; 6.62 µM (active) in assay [6]; 7.43 µM (active) in assay [9]; 18.7 µM (active) in assay [8].
On to `Cc1ccccc1C(C(=O)NC1CCCC1)N(C(=O)Cn1cnc2ccccc21)c1cccc(F)c1` (stereo not drawn), for which the Potency result in assay [2] and in assay [3] was “inactive” each time. For the same compound, the Potency in assay [9] was 20.9 µM (active).
Consider `CNC(=O)c1ccc(C)c(-n2c(C)cc(OCc3ccc(F)cc3F)c(Br)c2=O)c1`, for which the Potency in assay [3] is 4.69 µM (active); in assay [5], 16.6 µM (active); in assay [6], 23.5 µM (active); in [9] it was 16.6 µM (active).
As to `O=C(C1CC1)N1CC[C@@H](Cn2c(-c3ccc(-c4ccc5occc5c4)cc3)nc3cnccc32)C1`, in assay [4], the Potency result is “inactive”. The Potency was 16.6 µM (active) in assay [5] and 20.9 µM (active) in assay [9].
For the compound `C[C@H](NC(=O)Cc1cc(F)cc(F)c1)C(=O)N[C@@H]1C(=O)N(C)c2ccccc2-c2ccccc21`, the Potency result in assay [2] and in assay [3] was “inactive” each time. In assay [5], the Potency was 18.7 µM (active).
Regarding `CCC(C)n1ncn(-c2ccc(N3CCN(c4ccc(OC[C@H]5CO[C@](Cn6cncn6)(c6ccc(Cl)cc6Cl)O5)cc4)CC3)cc2)c1=O` (stereo partly drawn), the Potency entry in assay [2], in assay [4], in [5] and in assay [9] was “inactive” in each case.
As for `OC[C@H](Cc1ccccc1)Nc1nc(Oc2ccc3c(c2)CCC3)nc2c1ncn2Cc1ccc(-c2ccccc2)cc1`, the Potency result in assay [10] and in [6] was “inactive” in each case.
Regarding `Clc1ccc(Nc2nnc(Cc3ccncc3)c3ccccc23)cc1`, the Potency in [2] was 1.66 µM (active); in assay [5] it was 20.9 µM (active); in assay [9] it was 16.6 µM (active). Also, the Potency result in assay [3] and in [6] was “inactive” in each case.
As for `COCCNCCCn1c(C(=O)CF)c(-c2ccc(C)cc2)c2c(N)ncnc21`, the Potency result in [5] and in assay [6] was “inactive” throughout. Moreover, the Potency in assay [9] was 16.6 µM (active).

For the origin of these results see PubChem BioAssay (NCATS).
